Records with an inconclusive call do not appear. A call without a number means that no potency is given here. Active and inactive are the calls of the source. Calls follow the shape of the dose curve; as a rule, active = well fitted cell-killing curve with a large enough effect in the repeat runs; inconclusive = weak or mixed curves, or effect the other way; inactive = flat fitted curve, though single readings scatter.
Test: cAMP Responsive Elements (CRE) small molecule agonists, cell-based qHTS assay: qHTS cell viability counter screen (AID 2060914); also: nearly all actives have a fitted effect of over 50% in size
Conditions: CRE-bla HEK293T viability, CellTiter-Glo luminescence, 5 h; series mostly up to 92.4 µM
Procedure, shortened: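 HEK 293T CRE-bla; DMEM + 10% dialyzed FBS, 25 mM HEPES; 18 h pre-incubation; compound 3 h, 37 °C/5% CO2; CellTiter-Glo added after reporter read; luminescence after 30 min RT.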

SMILES | Potency
CCCC(Cn1cncn1)c1ccc(Cl)cc1Cl (stereo not drawn) | inactive
CC(Cl)CCl (stereo not drawn) | inactive
O=C(c1ccccc1)C(Cl)Cl | inactive
OCCN(CCO)CCO | inactive
CCOP(=S)(OCC)Oc1cc(C)nc(C(C)C)n1 | inactive
CC(=O)CN(CC(C)=O)N=O | inactive
Nc1ccccc1C(=O)OC/C=C/c1ccccc1 | inactive
NC1CCC(CC2CCC(N)CC2)CC1 (stereo not drawn) | inactive
COP(=O)(OC)O/C(=C/Cl)c1cc(Cl)c(Cl)cc1Cl | inactive
CCOc1cc(Oc2ccc(C(F)(F)F)cc2Cl)ccc1[N+](=O)[O-] | inactive
CC(=O)[O-].[Tl+] | inactive
O=[N+]([O-])c1ccccc1CCl | inactive
Clc1ccccc1N1CCNCC1 | inactive
CCC(C)Br (stereo not drawn) | inactive
CC(C)OC(=S)S | inactive
Nc1cc(Cl)cc(Cl)c1 | inactive
O=Cc1ccccc1 | inactive
O=C(Cl)c1ccccc1 | inactive
CO/C=C(/C(=O)OC)c1ccccc1COc1cccc(C(F)(F)F)n1 | inactive
C=CCC1=C(C)[C@@H](OC(=O)[C@@H]2[C@@H](C=C(C)C)C2(C)C)CC1=O | inactive
CCCCOCN(C(=O)CCl)c1c(CC)cccc1CC | inactive
O=S(=O)(Cl)c1ccccc1 | inactive
COP(=O)(OC)Oc1ccc([N+](=O)[O-])cc1 | inactive
CCCCCCCCn1cc[n+](C)c1 | inactive
Clc1cccc(N2CCNCC2)c1 | inactive
CC(O)CCO (stereo not drawn) | inactive
C[C@H](CN1CCOCC1)C(C(=O)N1CCCC1)(c1ccccc1)c1ccccc1 | inactive
Cc1ccccc1CO[C@@H]1C[C@@]2(C(C)C)CC[C@]1(C)O2 | inactive

From PubChem BioAssay (Tox21)
